Records with an inconclusive call do not appear. Calls of active or inactive are those of the source. Unless noted, calls follow the shape of the full dose curve.
System: not listed separately
Experiment: qHTS for Inhibitors of the Functional Ribonucleoprotein Complex (vRNP) of Lymphocytic Choriomeningitis Arenaviruses (LCMV): Viability assay - alamar blue signal for LCMV Primary Screen (AID 1347085; calls by dose curve; tested in HEK293 reporter line; also: nearly all actives have a fitted effect of over 80% in size)
Details: alamar blue viability counter-screen, LCMV vRNP screen cells; series mostly up to 57.5 µM; activity change, negative = lower viability: at the top concentration
% is scaled to controls: 0 for no effect and ±100 for the full control effect.

Q: Which “activity change, negative = lower viability” value does the source give for CC(C)=CC1C(C(=O)OCc2cccc(Oc3ccccc3)c2)C1(C)C (stereo not drawn) here?
A: -4.18% (inactive)

Q: For CN1C(=S)CN=C(c2ccccc2)c2cc(Cl)ccc21, which “activity change, negative = lower viability” value is on record?
A: -127% (inactive)

Q: With CCN(CC)CCOC(=O)C(O)(c1ccccc1)c1ccccc1 as the molecule, how does the “activity change, negative = lower viability” value read?
A: -4.49% (inactive)

Q: Which “activity change, negative = lower viability” value does the source give for C=C1C[C@@H]2[C@H](CC[C@]3(C)C(=O)CC[C@@H]23)[C@@]2(C)C=CC(=O)C=C12 here?
A: -3.32% (inactive)

Q: With O=C(O)c1ccc2[nH]cc(CCCCN3CC=C(c4ccccc4)CC3)c2c1 as the molecule, how does the “activity change, negative = lower viability” value read?
A: 2.19% (inactive)

Q: Which “activity change, negative = lower viability” value does the source give for CCOP(=S)(OCC)Oc1cc(C)nc(C(C)C)n1 here?
A: 7.76% (inactive)

Q: With Oc1ccccc1-c1ccccc1 as the molecule, how does the “activity change, negative = lower viability” value read?
A: 0.795% (inactive)

Q: Which “activity change, negative = lower viability” value does the source give for CC(C)(C)NCC(O)c1cc(Cl)c(N)c(Cl)c1 (stereo not drawn) here?
A: 0.377% (inactive)

Q: For C[C@]12CC[C@H]3[C@@H](CCC4=CC(=O)CC[C@@H]43)[C@@H]1CC[C@@H]2OC(=O)CCc1ccccc1, which “activity change, negative = lower viability” value is on record?
A: 9.75% (inactive)

Q: For CC(=O)Nc1cc([As](=O)(O)O)ccc1O, which “activity change, negative = lower viability” value is on record?
A: 5.49% (inactive)

Q: With N[C@@H]1C[C@H]1c1ccccc1 as the molecule, how does the “activity change, negative = lower viability” value read?
A: -4.54% (inactive)

Q: With c1ccc2c(c1)Nc1ccccc1S2 as the molecule, how does the Potency read?
A: inactive

Q: For CC1=C2C[C@@H]3[C@@H](CC=C4C[C@@H](O)CC[C@@]43C)[C@@H]2CC[C@]12O[C@H]1C[C@H](C)CN[C@H]1[C@H]2C, which “activity change, negative = lower viability” value is on record?
A: -0.875% (inactive)

Q: Which Potency does the source give for O=P1(NCCCl)OCCCN1CCCl (stereo not drawn) here?
A: inactive

Q: With O=C(O)C(=O)c1cn(Cc2ccccc2)c2ccc(-c3ccc(OC(F)(F)F)cc3)cc12 as the molecule, how does the “activity change, negative = lower viability” value read?
A: 0.682% (inactive)

Q: Which “activity change, negative = lower viability” value does the source give for Cc1ccc2c(c1)C1CN(C)CCC1N2 (stereo not drawn) here?
A: -2.17% [at 24.7 µM] (inactive)

Q: With COC1(CS(=O)c2ccccc2)CCN(CCc2c[nH]c3ccc(F)cc23)CC1 (stereo not drawn) as the molecule, how does the “activity change, negative = lower viability” value read?
A: 1.2% (inactive)

Q: For CC1OC(C)OC(C)O1 (stereo not drawn), which “activity change, negative = lower viability” value is on record?
A: 1.25% (inactive)

Q: Which “activity change, negative = lower viability” value does the source give for O=[N+]([O-])c1cc([As](=O)(O)O)ccc1O here?
A: 1.19% (inactive)

Q: With O=C1CC[C@@]2(O)[C@H]3Cc4ccc(O)c5c4[C@@]2(CCN3CC2CC2)[C@H]1O5 as the molecule, how does the Potency read?
A: inactive

Q: With Oc1ccc(Cl)cc1Cc1ccccc1 as the molecule, how does the Potency read?
A: inactive

Q: Which “activity change, negative = lower viability” value does the source give for Oc1cccc2cccnc12 here?
A: 13.9% (inactive)

Q: With FC(F)(F)c1cccc(C2=CCN(CCc3ccc4ccccc4c3)CC2)c1 as the molecule, how does the “activity change, negative = lower viability” value read?
A: -8.82% (inactive)

Q: For NP(N)(=O)NC(=O)c1ccc(F)cc1, which “activity change, negative = lower viability” value is on record?
A: 2.87% (inactive)

Q: Which “activity change, negative = lower viability” value does the source give for CC(C)NCC(O)c1ccccc1Cl (stereo not drawn) here?
A: -0.408% (inactive)

Q: For CCCC1CCCCN1 (stereo not drawn), which “activity change, negative = lower viability” value is on record?
A: 10.9% (inactive)

Q: With CC[N+](CC)(CC)CC as the molecule, how does the Potency read?
A: inactive

Q: Which Potency does the source give for C#CCN(C)[C@H](C)Cc1ccccc1 here?
A: inactive

Q: With O=c1oc2ccccc2c(O)c1C(CC(O)c1ccc(-c2ccc(Br)cc2)cc1)c1ccccc1 (stereo not drawn) as the molecule, how does the “activity change, negative = lower viability” value read?
A: -4.19% (inactive)

Q: For N[C@@H](Cc1ccc(Oc2cc(I)c(O)c(I)c2)c(I)c1)C(=O)O, which “activity change, negative = lower viability” value is on record?
A: 4.05% (inactive)

Q: For Clc1ccc(CCC(Cn2ccnc2)Sc2c(Cl)cccc2Cl)cc1 (stereo not drawn), which Potency is on record?
A: inactive

Q: With Cn1c(CCCC(=O)O)nc2cc(N(CCCl)CCCl)ccc21 as the molecule, how does the Potency read?
A: inactive

Q: Which “activity change, negative = lower viability” value does the source give for C#CCOC(C(=O)OCCN(C)C)(c1ccccc1)c1ccccc1 here?
A: 5.76% (inactive)

Q: Which “activity change, negative = lower viability” value does the source give for CC(C)(N)Cc1ccc(Cl)cc1 here?
A: 8.22% (inactive)

Q: For OCCOc1ccccc1, which Potency is on record?
A: inactive

Q: With CCC(C(N)=O)N1CCCC1=O (stereo not drawn) as the molecule, how does the “activity change, negative = lower viability” value read?
A: 6.14% (inactive)

Q: Which “activity change, negative = lower viability” value does the source give for Clc1cccc(N2CCNCC2)c1 here?
A: 1.49% (inactive)

Q: With CC(C)(C)CC(C)(C)c1ccc(O)cc1 as the molecule, how does the Potency read?
A: inactive

Q: For NCCc1cc(O)c(O)cc1O, which “activity change, negative = lower viability” value is on record?
A: -17.4% (inactive)

Molecular target: Nucleoprotein (Lymphocytic choriomeningitis virus (strain Armstrong)) (UniProt P09992)
Sequence (P09992 whole entry, looked up): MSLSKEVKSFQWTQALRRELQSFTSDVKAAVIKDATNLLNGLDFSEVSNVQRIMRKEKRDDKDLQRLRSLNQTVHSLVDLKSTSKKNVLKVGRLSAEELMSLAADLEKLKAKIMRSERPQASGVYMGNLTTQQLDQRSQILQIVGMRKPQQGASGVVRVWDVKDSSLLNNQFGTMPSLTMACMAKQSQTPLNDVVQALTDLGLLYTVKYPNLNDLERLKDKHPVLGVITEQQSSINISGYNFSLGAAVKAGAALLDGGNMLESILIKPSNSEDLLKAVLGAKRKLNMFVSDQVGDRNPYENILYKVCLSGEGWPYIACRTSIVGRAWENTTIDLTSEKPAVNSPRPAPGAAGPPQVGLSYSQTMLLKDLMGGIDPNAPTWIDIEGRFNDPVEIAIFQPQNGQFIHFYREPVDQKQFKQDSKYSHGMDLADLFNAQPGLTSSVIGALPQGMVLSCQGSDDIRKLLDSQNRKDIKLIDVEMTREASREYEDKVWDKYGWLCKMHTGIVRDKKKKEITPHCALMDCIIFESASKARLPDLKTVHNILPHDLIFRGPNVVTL
Experiment: qHTS for Inhibitors of the Functional Ribonucleoprotein Complex (vRNP) of Lymphocytic Choriomeningitis Arenaviruses (LCMV): LCMV Primary Screen - GLuc reporter signal (AID 1347086); also: nearly all actives have a fitted effect of over 70% in size
Details: LCMV minigenome vRNP cell assay, Gaussia luciferase reporter; series mostly up to 57.5 µM; activity change, negative = inhibition: at the top concentration

Q: For CC(C)=CC1C(C(=O)OCc2cccc(Oc3ccccc3)c2)C1(C)C (stereo not drawn), which “activity change, negative = inhibition” value is on record?
A: -12.8% (inactive)

Q: Which “activity change, negative = inhibition” value does the source give for CN1C(=S)CN=C(c2ccccc2)c2cc(Cl)ccc21 here?
A: -89.1% (inactive)

Q: Which “activity change, negative = inhibition” value does the source give for CCN(CC)CCOC(=O)C(O)(c1ccccc1)c1ccccc1 here?
A: -2.19% (inactive)

Q: Which “activity change, negative = inhibition” value does the source give for C=C1C[C@@H]2[C@H](CC[C@]3(C)C(=O)CC[C@@H]23)[C@@]2(C)C=CC(=O)C=C12 here?
A: -0.921% (inactive)

Q: For O=C(O)c1ccc2[nH]cc(CCCCN3CC=C(c4ccccc4)CC3)c2c1, which “activity change, negative = inhibition” value is on record?
A: 24.2% (inactive)

Q: For CCOP(=S)(OCC)Oc1cc(C)nc(C(C)C)n1, which “activity change, negative = inhibition” value is on record?
A: -12.6% (inactive)

Q: With Oc1ccccc1-c1ccccc1 as the molecule, how does the “activity change, negative = inhibition” value read?
A: 25.8% (inactive)

Q: With CC(C)(C)NCC(O)c1cc(Cl)c(N)c(Cl)c1 (stereo not drawn) as the molecule, how does the “activity change, negative = inhibition” value read?
A: 5.32% (inactive)

Q: For C[C@]12CC[C@H]3[C@@H](CCC4=CC(=O)CC[C@@H]43)[C@@H]1CC[C@@H]2OC(=O)CCc1ccccc1, which “activity change, negative = inhibition” value is on record?
A: 20.6% (inactive)

Q: For CC(=O)Nc1cc([As](=O)(O)O)ccc1O, which “activity change, negative = inhibition” value is on record?
A: 23.2% (inactive)

Q: With N[C@@H]1C[C@H]1c1ccccc1 as the molecule, how does the “activity change, negative = inhibition” value read?
A: 21.4% (inactive)

Q: For c1ccc2c(c1)Nc1ccccc1S2, which Potency is on record?
A: inactive

Q: For CC1=C2C[C@@H]3[C@@H](CC=C4C[C@@H](O)CC[C@@]43C)[C@@H]2CC[C@]12O[C@H]1C[C@H](C)CN[C@H]1[C@H]2C, which “activity change, negative = inhibition” value is on record?
A: -1.91% (inactive)

Q: With O=P1(NCCCl)OCCCN1CCCl (stereo not drawn) as the molecule, how does the Potency read?
A: inactive

Q: With O=C(O)C(=O)c1cn(Cc2ccccc2)c2ccc(-c3ccc(OC(F)(F)F)cc3)cc12 as the molecule, how does the “activity change, negative = inhibition” value read?
A: -0.0544% (inactive)

Q: For Cc1ccc2c(c1)C1CN(C)CCC1N2 (stereo not drawn), which “activity change, negative = inhibition” value is on record?
A: -1.46% [at 24.7 µM] (inactive)

Q: For COC1(CS(=O)c2ccccc2)CCN(CCc2c[nH]c3ccc(F)cc23)CC1 (stereo not drawn), which “activity change, negative = inhibition” value is on record?
A: -38.6% (inactive)

Q: Which “activity change, negative = inhibition” value does the source give for CC1OC(C)OC(C)O1 (stereo not drawn) here?
A: 7.97% (inactive)

Q: Which “activity change, negative = inhibition” value does the source give for O=[N+]([O-])c1cc([As](=O)(O)O)ccc1O here?
A: 28.7% (inactive)

Q: With O=C1CC[C@@]2(O)[C@H]3Cc4ccc(O)c5c4[C@@]2(CCN3CC2CC2)[C@H]1O5 as the molecule, how does the Potency read?
A: inactive

Q: For Oc1ccc(Cl)cc1Cc1ccccc1, which Potency is on record?
A: inactive

Q: Which “activity change, negative = inhibition” value does the source give for Oc1cccc2cccnc12 here?
A: 27% (inactive)

Q: Which “activity change, negative = inhibition” value does the source give for FC(F)(F)c1cccc(C2=CCN(CCc3ccc4ccccc4c3)CC2)c1 here?
A: 2.29% (inactive)

Q: For NP(N)(=O)NC(=O)c1ccc(F)cc1, which “activity change, negative = inhibition” value is on record?
A: 9.31% (inactive)

Q: For CC(C)NCC(O)c1ccccc1Cl (stereo not drawn), which “activity change, negative = inhibition” value is on record?
A: 1.97% (inactive)

Q: For CCCC1CCCCN1 (stereo not drawn), which “activity change, negative = inhibition” value is on record?
A: 30.1% (inactive)

Q: With CC[N+](CC)(CC)CC as the molecule, how does the Potency read?
A: inactive

Q: For C#CCN(C)[C@H](C)Cc1ccccc1, which Potency is on record?
A: inactive

Q: For O=c1oc2ccccc2c(O)c1C(CC(O)c1ccc(-c2ccc(Br)cc2)cc1)c1ccccc1 (stereo not drawn), which “activity change, negative = inhibition” value is on record?
A: 5.26% (inactive)

Q: With N[C@@H](Cc1ccc(Oc2cc(I)c(O)c(I)c2)c(I)c1)C(=O)O as the molecule, how does the “activity change, negative = inhibition” value read?
A: -26.2% (inactive)

Q: With Clc1ccc(CCC(Cn2ccnc2)Sc2c(Cl)cccc2Cl)cc1 (stereo not drawn) as the molecule, how does the “activity change, negative = inhibition” value read?
A: -1.85% (inactive)

Q: Which Potency does the source give for Cn1c(CCCC(=O)O)nc2cc(N(CCCl)CCCl)ccc21 here?
A: inactive

Q: Which “activity change, negative = inhibition” value does the source give for C#CCOC(C(=O)OCCN(C)C)(c1ccccc1)c1ccccc1 here?
A: 17.7% (inactive)

Q: For CC(C)(N)Cc1ccc(Cl)cc1, which “activity change, negative = inhibition” value is on record?
A: -4.31% (inactive)

Q: With OCCOc1ccccc1 as the molecule, how does the Potency read?
A: inactive

Q: With CCC(C(N)=O)N1CCCC1=O (stereo not drawn) as the molecule, how does the “activity change, negative = inhibition” value read?
A: 9.08% (inactive)

Q: With Clc1cccc(N2CCNCC2)c1 as the molecule, how does the “activity change, negative = inhibition” value read?
A: -1.11% (inactive)

Q: Which Potency does the source give for CC(C)(C)CC(C)(C)c1ccc(O)cc1 here?
A: inactive

Q: Which “activity change, negative = inhibition” value does the source give for NCCc1cc(O)c(O)cc1O here?
A: 8.67% (inactive)

Source: PubChem BioAssay (NCATS)
